The panel holds about 83,000 compounds, 20% with a hit somewhere; the sample as a whole holds those more often.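 Activity criterion: percent growth below 10, measured after cells in 96-well plates were exposed to a single compound concentration for 48 hours.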 Calls of active or inactive are those of the source.
Tested on: HL-60(TB) leukemia
Test: NCI-60 one-dose screen, 48 h (100 = growth as untreated, 0 = no growth, -100 = all killed)
Conditions: 10 µM unless noted

| Compound | growth |
| --- | --- |
| COC(=O)c1c2c(c(C)[n+]([O-])c1C)C(=O)C=CC2=O | -7.95% (active) |
| Cc1ccc([N+](=O)[O-])cc1NC(=O)Nc1cccc(F)c1 | 58.7% (inactive) |
| CN(C)c1nc(N)c(N=O)c(N)n1 | 106% (inactive) |
| N#CC1=C(c2ccccc2)Nc2c(c(-c3ccc(Cl)cc3)nn2-c2ccccc2)C12C(=O)Nc1ccc(Cl)cc12 (stereo not given) | 48.2% (inactive) |
| COc1ccc(-n2cnc3c(sc4ncc(Cl)cc43)c2=O)cc1 | 90.1% (inactive) |
| COc1cc(OC)cc(-c2ccc(-c3ccc(C(=N)N)o3)o2)c1 | 4.66% (active) |
| C[C@@H](Oc1ccc(C(=O)NS(=O)(=O)C(C)(C)C)cc1C(F)(F)F)c1ccc(Oc2ccccc2)cn1 | 15.8% (inactive) |
| CCCCc1ccc(NC(=O)C(F)(F)F)cc1 | 71.2% (inactive) |
| CCOC(=O)c1c(C)n(-c2ccc(Cl)cc2)c2ccc(OC(=O)/C=C/c3ccccc3)cc12 | 57.1% (inactive) |
| NS(=O)(=O)c1ccc(N2N=C(c3ccc(-c4ccccc4)cc3)CC2c2ccc(Cl)cc2)cc1 (stereo not given) | 86.5% (inactive) |
| O=C(Nc1ccc(Nc2ccncc2)cc1)c1ccc(C(=O)Nc2ccc(Nc3ccncc3)cc2)cc1 | 23% (inactive) |
| Oc1ccc2c(=S)cc(-c3ccc(Br)cc3)oc2c1O | -22% (active) |
| COc1c(O)cc2c(c1CC=C(C)C)OC(=O)c1c(cc(O)c(CC=C(C)C)c1O)O2 | 31% (inactive) |
| CC(=O)N1N=C(c2ccc(Nc3nc(Nc4ccc(F)cc4)nc(Nc4ccc(F)cc4)n3)cc2)CC1c1ccc(N(C)C)cc1 (stereo not given) | 10% (active) |
| CC(C)(C)c1nn(-c2ccccc2)c2c1C(=O)CSC(c1ccc3c(c1)OCO3)N2 (stereo not given) | 89.5% (inactive) |
| O=C1c2cccnc2C(=O)c2c1c(C(=O)OCCCN1CCCCC1)c1ccccn21 | -21.6% (active) |
| Cc1ccc(C(=O)Cc2ccccc2)c(O)c1 | 70.9% (inactive) |
| CC(=O)c1c(C)[nH]c(-c2nc3ccc(N4CCN(C)CC4)cc3[nH]2)c1-c1ccc(OCC2CCOCC2)cc1 | -12.9% (active) |
| CCCC#CCN(CC)CC | 96.6% (inactive) |
| O=c1c2cc(F)cc(Cl)c2sc2c(Cl)nc3ccccc3c12 | 115% (inactive) |

| Compound | growth |
| --- | --- |
| Cc1cc(-c2ccc(N=Nc3c(S(=O)(=O)O)cc4cc(S(=O)(=O)O)cc(O)c4c3O)c(C)c2)ccc1N=Nc1c(S(=O)(=O)O)cc2cc(S(=O)(=O)O)cc(O)c2c1O | 119% (inactive) |
| CCOCc1nc2ccccc2c(=O)[nH]1 | 107% (inactive) |
| Cc1nn(-c2nc(-c3cc4ccccc4oc3=O)cs2)c(C)c1N=Nc1ccccc1 | 101% (inactive) |
| CCN1CCN(C(=O)[C@]23CCC(C)(C)C[C@@H]2C2=CC[C@@H]4[C@@]5(C)C/C(=C/c6ccncc6)C(=O)C(C)(C)[C@@H]5CC[C@@]4(C)[C@]2(C)CC3)CC1 | -33.8% (active) |
| COC(=O)Nc1ccc(-c2nc(-c3cccc(OC)c3)c(-c3ccnc(Br)c3)[nH]2)cc1 | 44.2% (inactive) |
| Nc1nc(N)c(-c2ccc(Cl)cc2)c(/C=C/c2ccc([N+](=O)[O-])cc2)n1 | 47.8% (inactive) |
| CCCCC/C(=C\c1ccccc1)C1OC(C)C(C)O1 (stereo not given) | 115% (inactive) |
| CCCCCCCCCCCCCCCCNc1ccccc1 | 8.47% (active) |
| Nc1ncc(-c2ccc3ncnc(N4CCc5cc(F)c(Cl)cc54)c3c2)cc1C=O | 2.72% (active) |
| O=C(CC1(O)C(=O)Nc2c(Cl)ccc(Cl)c21)c1ccc(Cl)cc1Cl (stereo not given) | 80.8% (inactive) |
| N#Cc1cc(-c2cc3ccccc3o2)oc1N | -49.3% (active) |
| C=CCn1c(SCC(=O)Nc2ccc(C(=O)/C=C/c3ccc(Cl)cc3)cc2)nnc1-c1cc(-c2ccccc2)nc2ccccc12 | 99.8% (inactive) |
| O=C1/C(=C\c2coc3ccccc3c2=O)c2ccccc2N1c1c(Cl)cccc1Cl | 33.8% (inactive) |
| NC1=Nc2cc(OCCCCN3Cc4ccccc4C3)c(OCC3CC3)cc2C12CCCC2 | 20.2% (inactive) |
| O=[N+]([O-])c1ccc(N2CCN=N2)cc1 | 84.4% (inactive) |
| CCCCCCCCCCCCCCC(C(=O)OCC)C(=O)OCC | 104% (inactive) |
| O=C(/C=C(/C=C/c1csc2ccccc12)OB(F)F)/C=C/c1csc2ccccc12 | 2.68% (active) |
| Cc1cc(Cc2cc(C)cc(C(C)(C)C)c2O)c(O)c(C(C)(C)C)c1 | 59.3% (inactive) |
| COc1cc([C@@H]2c3cc4c(cc3[C@H](SC(=N)N)[C@H]3COC(=O)[C@H]23)OCO4)cc(OC)c1OC | -18.8% (active) |
| COc1ccc(C(=O)c2sc3nc4c(cc3c2N)CCCC4)cc1OC | 11.4% (inactive) |

Source: PubChem BioAssay (NCI)
